Source: PubChem BioAssay
FBW7 activator = activators of human E3 ligase FBW7; Q969H0; AlphaScreen FBW7–phospho-cyclin E peptide binding, activator screen; normalized activity (activation), % at 26.1 µM; 0.13% of 650,000 active; in the data active = normalized activity above about 1.9%;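 also: purified mutant Fbw7 with reduced substrate affinity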
GPR151 ag = activates the human receptor GPR151 | PathHunter beta-arrestin GPR151 cells, luminescence | activation, % at 11.2 µM | 1% of 650,000 active; in the data active = activation above about 4.9%
MITF inh = blocks human microphthalmia-associated transcription factor | AlphaScreen MITF homodimerization, bead proximity signal | O75030 | 0.91% of 650,000 active | inhibition, % at 2.6 µM | AID 1259374; in the data active = inhibition above about 50%
TEAD-YAP block = TEAD-YAP interaction inhibition. inhibition, % at 9.12 µM. AID 1259422. HEK-TIYL cells, TEAD-Gal4/YAP UAS-luciferase luminescence. 1.4% of 640,000 active; in the data active = inhibition above about 32%
GPR151 conf act = human GPR151 activation, confirmation screen. AID 1508609. shares compounds with GPR151 ag. activation, % at 11.2 µM. GPR151 PathHunter beta-arrestin cells, luminescence, 90 min; % of EA-reagent control over plate median. 6,700 tested, under 10 active;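 active = mean percent activation across replicates above the confirmation screen cutoff of 4.91%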
GPR119 ag = activates human GPR119 in a GPR151 counter-screen | activation, % at 11.2 µM | shares compounds with GPR151 ag | GPR119 PathHunter beta-arrestin cells, luminescence, 90 min; 0 = compound-well median, 100 = enzyme-acceptor control | 0.3% of 6,700 active;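 active = mean percent activation in the counterscreen above 29.09%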;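 also: counterscreen on off-target GPR119 to flag nonselective hits from the GPR151 activator screen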
Target sequence (Q8TDV5 whole entry, looked up): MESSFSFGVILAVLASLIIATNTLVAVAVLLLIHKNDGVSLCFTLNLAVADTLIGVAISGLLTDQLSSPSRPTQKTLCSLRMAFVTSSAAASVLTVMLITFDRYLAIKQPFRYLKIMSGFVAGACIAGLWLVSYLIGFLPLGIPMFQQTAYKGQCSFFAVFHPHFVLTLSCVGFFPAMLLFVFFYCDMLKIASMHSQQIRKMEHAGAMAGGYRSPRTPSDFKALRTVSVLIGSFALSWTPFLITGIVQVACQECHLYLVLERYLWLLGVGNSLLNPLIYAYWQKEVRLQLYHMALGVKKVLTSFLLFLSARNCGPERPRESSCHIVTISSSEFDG
Numbers stand for hits; i = inactive; nt = no result shown. Rows were chosen to be rich in hits. Some 3.5% of all compounds tested hit in one or more screens of this group.

SMILES	FBW7 activator	GPR151 ag	MITF inh	TEAD-YAP block	GPR151 conf act	GPR119 ag
Cc1cc(-c2csc(N)n2)c(C)n1CCc1ccc(F)cc1	i	i	i	i	nt	nt
O=c1c2nccnc2nc(SCc2cccc(F)c2)n1Cc1ccco1	i	11.8	i	i	i	i
COc1ccc(CCN2C(=O)CC(Cc3ccc(Br)cc3)C2=O)cc1OC (stereo not given)	i	5.6	i	i	i	i
Cc1cc(/C=C2\C(=O)NC(=S)N(c3ccc(F)cc3)C2=O)c(C)n1C1CC1	i	5.3	i	i	i	i
COc1ccc2nc(NCCNC(=O)Nc3ccccc3C(F)(F)F)c(C#N)cc2c1	i	i	i	i	nt	nt
COc1ccccc1-n1c(O)c(C=Nc2cccc(C)c2)c(=O)[nH]c1=S	i	5.1	i	i	i	i
O=C(NC1CCN(C(=O)Nc2cccc(Cl)c2)CC1)C1CCCCC1	i	i	i	i	nt	nt
O=S(=O)(c1ccc(Oc2ccc(S(=O)(=O)N3CCC4(CC3)OCCO4)cc2)cc1)N1CCC2(CC1)OCCO2	i	8.5	i	i	i	i
O=c1c2ccccc2nc(SCc2cccc(Cl)c2)n1Cc1ccco1	i	i	i	i	nt	nt
O=C(CN1CCN(CC(=O)Nc2ccccc2F)CC1)Nc1cccc(F)c1	i	6.2	i	i	i	i
S=C(Nc1ccc2c(c1)OCO2)N1CCN(c2ncccn2)CC1	i	6.6	i	i	i	i
O=C(Cn1cc(C(=O)c2ccccc2)c(=O)c2ccccc21)Nc1ccc2c(c1)OCCO2	i	6.6	i	i	i	i
O=C(NC1(C(F)(F)F)NC(=O)N(c2ccc(F)cc2)C1=O)c1ccncc1 (stereo not given)	i	13	i	i	i	i
Cc1ccccc1C(=O)Nc1cccc(NC(=O)c2ccc(Cl)c([N+](=O)[O-])c2)c1	i	i	i	i	nt	nt
COC(=O)c1ccc(Cc2nc3ccccc3[nH]c2=O)cc1	i	i	i	i	nt	nt
COc1cc(CN2CCN(Cc3cc(OC)c(OC)c(OC)c3)CC2)cc(OC)c1OC	i	i	i	i	nt	nt
O=C(NCc1ccc2c(c1)OCO2)c1ccc(Br)s1	i	6.2	i	i	i	i
COc1ccc(OCC(=O)N2CCN(C(=O)c3ccccc3)CC2)cc1	i	8.4	i	i	i	i
O=C(/C=C/Nc1ccccc1F)c1ccc(Br)cc1	i	i	i	i	nt	nt
c1ccc(CCn2nnnc2CN2CCN(c3ccccc3)CC2)cc1	i	i	i	i	nt	nt
Cc1nc(CN(C)Cc2ccc(C(=O)NCc3ccccc3Cl)c(=O)[nH]2)cs1	i	5.2	i	i	i	i
CCOc1cc(C)c(C(C)C)cc1S(=O)(=O)N(CC)CC	i	16	i	i	i	i
O=C(CCCCCCN1C(=O)c2ccccc2C1=O)NN(c1ccccc1)c1ccccc1	i	6.2	i	i	i	i
CCN1CCC(N(Cc2ccco2)C(=O)NC2CCCC2)CC1	i	5.0	i	i	i	i
N#Cc1ccc(Nc2nccc(-c3cncc(N4CCOCC4)c3)n2)cc1	i	i	i	i	nt	nt
